Hit rate of the full screen: of about 310,000 compounds, about 1,000 (0.32%) were called active. A selection follows. Measured potencies and affinities stand elsewhere. Values without a mark were called inactive. How the calls were made is not given here.

In general, inhibition refers to the relative decrease from the control value, in per cent.

The nature of this test: PhoP regulon inhibitors, Salmonella typhi PhoP promoter GFP reporter, confirmatory (AID 1850).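 Further: 0% = induced wells with vehicle and 100% = uninduced wells.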 The settings on record: fluorescence, 4 h, at 50 µM, active compounds read high.
`Nc1ccc2c(c1)C(=O)C(=O)c1ccccc1-2`: the inhibition was 6.22%.

As to `Nc1ccc(Br)c2c1C(=O)c1ccccc1C2=O`, the inhibition is -1.04%.

Consider `Cc1cc(C)cc(NC2=C(N)C(=O)c3ccccc3C2=O)c1`, for which the inhibition was -9.49%.

In the case of `O=C1C(=O)c2ccc(-c3ccccc3)cc2-c2ccccc21`, the inhibition is 1.01%.

Consider `COc1ccc(/C=C/C(=O)c2ccc(O)cc2)cc1CN1CCOCC1`, for which the inhibition was -8.66%.

Consider `CC(=O)Oc1ccc2c(=O)oc(-c3ccccc3C)nc2c1`, for which the inhibition is -4.89%.

In the case of `CN(C)CCOC1c2ccccc2C=Cc2ccccc21`, the inhibition is 10.7%.

In the case of `O=C1N=C2SCCN2/C1=C\c1ccc(Cl)cc1`, the inhibition is 3.83%.

Regarding `O=C(NCc1nc(-c2ccccc2)no1)c1cccs1`, the inhibition is -6.48%.

For `COc1cccc(/C=N/NC(=O)CN2CC(c3ccccc3)CC2=O)c1OC` (stereo not given), the inhibition was -3.73%.

Regarding `COc1cccc(/C=N/NC(=O)CN2CC(c3ccccc3)CC2=O)c1O` (stereo not given), the inhibition was 3.81%.

For `COc1cc(OC)c(C2=NOC(C(=O)N3CCc4ccccc4C3)C2)cc1Cl` (stereo not given), the inhibition was -5.06%.

With `COC(=O)c1cccc(N(CC(=O)NC2CCCCC2)C(=O)CNC(=O)c2cccs2)c1`, the inhibition was 7.52%.

Turning to `CCN(CC)c1ccc(CNc2nc3ccccc3n2CCN2CCOCC2)cc1`, the inhibition was 6.95%.

Regarding `COc1ccc(CNc2nc3ccccc3n2CCN2CCCCC2)cc1`, the inhibition is -9.45%.

On to `COC(=O)N/N=C/c1ccccc1Cl`, for which the inhibition is 9.79%.

Regarding `COC(=O)N/N=C/c1ccccc1`, the inhibition is 3.82%.

For the compound `O=C(CSc1ccc2c(c1)OCCO2)NC(=O)Cc1ccccc1`, the inhibition is -0.51%.

Turning to `Cc1cccc(/C=C/c2onc(C)c2S(=O)(=O)N2CCC(C(=O)N3CCCCCC3)CC2)c1`, the inhibition was -16.2%.

As to `CCOC(=O)c1cc2c(=O)n3ccccc3nc2n(C)c1=NC(=O)c1c(-c2c(F)cccc2Cl)noc1C`, the inhibition was -5.85%.

In the case of `CC1CCCCN1CCCNC(=O)c1ccc(Br)cc1` (stereo not given), the inhibition is 8.17%.

In the case of `CC(C)CNC(=O)COC(=O)c1ccc(Cl)c(S(=O)(=O)N2CCc3ccccc32)c1`, the inhibition is 1.54%.

In the case of `C[C@@H](NCCc1ccc(O)cc1)[C@@H](O)c1ccc(O)cc1`, the inhibition is -9.6%.

As for `C[C@H](NCCc1ccc(O)cc1)[C@H](O)c1ccc(O)cc1`, the inhibition is -4.37%.

Take `Cc1ccnc(NC(=O)C(C)N2C(=O)c3ccccc3S2(=O)=O)c1` (stereo not given): the inhibition is 6.11%.

For the compound `CCOc1ccccc1NC(=O)NNC(=O)c1ccc2ccccc2c1`, the inhibition was 9%.

`O=C(Nc1nnc(-c2ccco2)o1)c1ccc(Cl)s1`: the inhibition was 2.73%.

For `COc1cccc(-c2nnc(NC(C)=O)o2)c1`, the inhibition is -10.6%.

On to `COCCN(C(=O)COC(=O)C1(C)CC1(Cl)Cl)c1c(N)n(Cc2ccccc2)c(=O)[nH]c1=O` (stereo not given), for which the inhibition is -4.07%.

In the case of `O=C(NC1CCN(C(=S)Nc2ccc(F)cc2)CC1)C1CCCCC1`, the inhibition was 1.22%.

Turning to `Cc1ccc(CNC(=O)C2CCC(=O)N(Cc3cccc(C(F)(F)F)c3)C2)o1` (stereo not given), the inhibition is -2.94%.

Consider `Cc1ccc(NC(=O)CN(C)C2CCCCC2)cc1Cl`, for which the inhibition is 17.3%.

In the case of `O=C(CCN(CCO)Cc1ccccc1)Nc1ccc(Br)cc1`, the inhibition was 20.3%.

Take `CN(CC(=O)Nc1ccc(Cl)c(Cl)c1)C1CCCCC1`: the inhibition is 9.2%.

Consider `CCN(CCC(=O)Nc1cc(OC)cc(OC)c1)Cc1ccccc1`, for which the inhibition was -6.75%.

Consider `Cc1ccc(NC(=O)CNCc2ccccc2)c(Br)c1`, for which the inhibition was 19.8%.

On to `Cc1ccc(NC(=O)CNCc2cccs2)cc1Br`, for which the inhibition is 2.2%.

Turning to `N#Cc1cc(NC(=O)c2ccc(F)cc2)c(=O)n2c1[nH]c1ccccc12`, the inhibition was -0.7%.

Turning to `CCn1cc(CN2CCC(C(=O)Nc3cccc(-c4cccc(OC)c4)c3)CC2)cn1`, the inhibition was -5.91%.

As for `CN1CCN(C(=O)/C(=C\c2ccccc2)c2ccccc2)CC1`, the inhibition is 3.28%.

Turning to `Cc1cccc(-n2cc(-c3ccccc3)c3c(=O)[nH]cnc32)c1`, the inhibition was -10.3%.

For the compound `COc1ccc(CCNC(=O)CN(c2cccc([N+](=O)[O-])c2)S(C)(=O)=O)cc1`, the inhibition was -12%.

For `Cc1ccccc1C(=O)N1CCN(S(=O)(=O)c2ccccc2)CC1`, the inhibition is -4.37%.

For the compound `O=C(CSc1nnc(SCc2ccccc2Cl)s1)N/N=C/c1ccc(C(=O)O)cc1`, the inhibition was -6.94%.

Take `COC(=O)c1cc(S(=O)(=O)N2CCN(c3ccccc3F)CC2)c[nH]1`: the inhibition is -1.3%.

`O=C(O)c1cccc(N2C(=O)CSC2=S)c1`: the inhibition is 65.1%.

Consider `O=C1CSC(=S)N1c1cccc(Cl)c1`, for which the inhibition was -2.26%.

For `Cc1cc(NC(=O)NN2CCOCC2)nn1-c1c(Cl)cccc1Cl`, the inhibition is -1.26%.

For the compound `Nc1nc(SCC(=O)Nc2ccc([N+](=O)[O-])cc2)[nH]c(=O)c1NC(=O)c1ccc(Br)o1`, the inhibition is -2.49%.

Take `c1cncc(-c2nnc(SCc3cccc4ccccc34)o2)c1`: the inhibition was 8.54%.

`c1ccc2c3c([nH]c2c1)-c1[nH]ncc1CC3`: the inhibition was -5.34%.

With `Cc1ccc2[nH]c3c(c2c1)CCc1cn[nH]c1-3`, the inhibition was -6.69%.

Consider `Cc1ccc2c(c1)C1C3CCC(C3)C1S(=O)N2` (stereo not given), for which the inhibition was -0.67%.

With `COc1cc2ccccc2cc1C(=O)Nc1cccnc1`, the inhibition is -16.1%.

`Clc1ccc(Cc2ccc(Cl)nn2)c(Cl)c1`: the inhibition is -3.15%.

`Cc1nc(N)c(Cc2ccccc2F)c(N)n1`: the inhibition was 8.16%.

For `Nc1nc(-c2ccccn2)nc(N)c1Cc1ccc(Cl)cc1Cl`, the inhibition was -4%.

Take `Nc1nnc(Cc2ccc(Cl)cc2Cl)s1`: the inhibition is -0.54%.

On to `CCOC(=O)C1(Cc2cccc(OC)c2)CCN(Cc2cnc(SC)nc2)CC1`, for which the inhibition was -3.1%.

Consider `CC(/C=C/c1ccc2c(c1)OCO2)=N/NC(=O)COc1ccc(C)cc1`, for which the inhibition is -7.1%.

For `CS(=O)(=O)c1ccc(Cl)c(NC(=O)COC(=O)/C=C/c2cnc3ccccc3n2)c1`, the inhibition was 5.47%.

On to `O=C(Nc1nc(-c2cccs2)cs1)c1ccc(Cl)s1`, for which the inhibition was -14%.

Regarding `Cc1csc(NC(=O)c2ccc(Br)s2)n1`, the inhibition is 11.7%.

For `O=C(Nc1nc(-c2ccccn2)cs1)c1ncc(Cl)c(Cl)c1Cl`, the inhibition was -0.4%.

On to `O=C(Nc1nc(-c2ccccn2)cs1)c1ccco1`, for which the inhibition was 2.93%.

In the case of `COC(=O)C(Cc1ccccc1)N1CCS(=O)(=O)CC1` (stereo not given), the inhibition was 9.2%.

On to `CCCCOc1ccc(/C(O)=C2/C(=O)C(=O)N(CCN(C)C)C2c2ccc(O)c(OC)c2)cc1` (stereo not given), for which the inhibition was -11.8%.

Consider `O=C(Nc1ccccn1)c1ccc2c(c1)S(=O)(=O)c1ccccc1C2=O`, for which the inhibition was -0.07%.

`COc1ccccc1CNc1cc(C)ccc1C`: the inhibition was 4.32%.

`COc1ccc(CCN(Cc2nc3ccccc3c(=O)[nH]2)C(=O)C2CC2)cc1`: the inhibition is -4.16%.

Turning to `CN(C)CCCNC(=O)/C(=C/c1ccc(-c2ccc([N+](=O)[O-])cc2)o1)NC(=O)c1ccccc1`, the inhibition was 8.87%.

For `CN(C)CCCNC(=O)/C(=C\c1ccc(-c2ccc(Br)cc2)o1)NC(=O)c1ccccc1`, the inhibition was 22.2%.

As for `Cc1ccc(C(=O)N/C(=C\c2ccc(-c3cccc([N+](=O)[O-])c3)o2)C(=O)NCCCN(C)C)cc1`, the inhibition was 16.2%.

With `Cc1ccc(C(=O)N/C(=C\c2ccc(-c3ccccc3[N+](=O)[O-])o2)C(=O)NCCCN(C)C)cc1`, the inhibition was -1.46%.

For `Cc1ccc(C(=O)N/C(=C/c2ccc(-c3ccc([N+](=O)[O-])cc3)o2)C(=O)NCCCN(C)C)cc1`, the inhibition was -1.29%.

Regarding `CN(C)CCNC(=O)/C(=C/c1ccc(-c2cccc(Cl)c2)o1)NC(=O)c1ccccc1`, the inhibition was 20.4%.

Consider `Cn1c(=O)oc2cc(S(=O)(=O)NCc3ccccn3)ccc21`, for which the inhibition is 0.2%.

Regarding `Cc1cc(C)cc(NC(=S)/N=C(\N)Nc2nc(C)c3ccccc3n2)c1`, the inhibition is -5.71%.

As to `Cc1ccc(COC(=O)c2ccc3ccccc3n2)cc1`, the inhibition is -0.98%.

Regarding `COc1ccc(CC(=O)c2ccc(O)cc2O)cc1`, the inhibition is -0.72%.

For the compound `O=C(Cc1ccc(F)cc1)c1ccc(O)cc1O`, the inhibition is -11.9%.

For `C=CCOCCN1C(=O)C2C(c3ccccc3)C=CC(c3ccccc3)C2C1=O` (stereo not given), the inhibition is 5.25%.

On to `CCc1nnc(NC(=O)[C@@H]2CCCN2S(=O)(=O)c2ccc3c(c2)OCCO3)s1`, for which the inhibition was -7.63%.

Consider `CN1CCCCC1CCN1c2ccccc2Sc2ccc(S(C)=O)cc21` (stereo not given), for which the inhibition is 0.68%.

`CN1CCN(CCC(=O)N2c3ccccc3Sc3ccc(Cl)cc32)CC1`: the inhibition is -0.99%.

With `CN1CCN(CCCN2c3ccccc3Sc3ccc(C(F)(F)F)cc32)CC1`, the inhibition is 5.34%.

Consider `OCCN1CCN(CCCN2c3ccccc3Sc3ccc(Cl)cc32)CC1`, for which the inhibition is 4.15%.

For `CN1CCN(CCCN2c3ccccc3Sc3ccc(S(=O)(=O)N(C)C)cc32)CC1`, the inhibition was 0.8%.

On to `CN1CCCC(CN2c3ccccc3Sc3ccccc32)C1` (stereo not given), for which the inhibition was -0.92%.

On to `O=C(Nc1cccc(-n2cccn2)c1)C1CCCN(Cc2cccc(F)c2F)C1` (stereo not given), for which the inhibition is -4.31%.

With `N/C(=N\OC(=O)c1ccc(Br)cc1)c1ccncc1`, the inhibition is 5.21%.

Turning to `COc1ccc(OC)c(S(=O)(=O)N2CCC(C(=O)NCc3ccc4c(c3)OCO4)CC2)c1`, the inhibition was -8.79%.

Regarding `Cc1ccc2cc(CCNC(=O)c3cccs3)c(=O)[nH]c2c1C`, the inhibition was 3.08%.

Regarding `CCOc1ccc(S(=O)(=O)N2CCN(C(=O)c3ccc(-n4cncn4)c([N+](=O)[O-])c3)CC2)cc1`, the inhibition was -1.56%.

Regarding `COc1ccc(N2CCN(C(c3cccs3)C(C)NS(C)(=O)=O)CC2)cc1` (stereo not given), the inhibition is -6.29%.
